Most compounds without a hit are left out; they make up all but 3.2% or so of the library.
HGIII-sPLA2 inh: Blocks human group III sPLA2 activity. Q9NZ20. QFRET BODIPY PC-A2 liposome hydrolysis, fluorescence. inhibition, % at 12.2 µM. 370,000 compounds, 0.56% hits. AID 743126;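 active = inhibition above mean plus 3 SD of compounds lying within the high and low control bounds, cut at about 19% in these data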;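 note: 0% = median of test compound wells and 100% = no enzyme DMSO wells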
Target sequence (Q9NZ20 whole entry, looked up): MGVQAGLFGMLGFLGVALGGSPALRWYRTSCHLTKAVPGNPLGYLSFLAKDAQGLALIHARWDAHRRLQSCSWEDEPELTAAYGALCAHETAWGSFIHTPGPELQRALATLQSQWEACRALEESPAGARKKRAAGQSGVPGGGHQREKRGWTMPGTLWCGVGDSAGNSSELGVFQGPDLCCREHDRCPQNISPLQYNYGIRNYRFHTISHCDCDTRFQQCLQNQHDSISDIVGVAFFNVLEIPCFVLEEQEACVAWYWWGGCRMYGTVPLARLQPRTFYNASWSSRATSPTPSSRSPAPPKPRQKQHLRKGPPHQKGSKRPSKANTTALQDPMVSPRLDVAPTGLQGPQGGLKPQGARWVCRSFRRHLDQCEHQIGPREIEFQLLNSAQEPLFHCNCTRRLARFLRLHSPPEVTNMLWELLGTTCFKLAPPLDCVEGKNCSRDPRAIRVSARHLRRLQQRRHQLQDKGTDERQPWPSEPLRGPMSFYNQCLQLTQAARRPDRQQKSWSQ
MsrA inh: bovine MsrA inhibition | purified bovine MsrA, absorbance read-out | inhibition, % at 15.5 µM | 360,000 compounds, 0.75% hits | AID 651718; in the data active = inhibition above about 4.5%;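 note: 0% = vehicle wells with enzyme and 100% = reference inhibitor wells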
PG9 Ab binder: PG9 antibody binding by small molecule; TR-FRET gp120-PG9 antibody binding; inhibition, % at 6.7 µM; 360,000 compounds, 0.43% hits; in the data active = inhibition above about 8.5%
MsrA act: bovine methionine sulfoxide reductase A activation. 360,000 compounds, 0.3% hits. AID 602163. purified bovine MsrA, absorbance read-out. activation, % at 10.6 µM; in the data active = activation above about 7.5%;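 note: 0% = vehicle and 100% = reference activator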
rCAG binder: binds r(CAG) RNA repeats | r(CAG) RNA repeat, TO-PRO-1 dye displacement fluorescence | inhibition, % at 3 µM | 370,000 compounds, 1.3% hits | AID 651821;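 active = inhibition above the plate cutoff, the mean of all test compounds on that plate plus 3 SD, cut at about 35% in these data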;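 note: 0% = DMSO alone and 100% = 100 µM mitoxantrone as full dye displacement; higher means more dye released from RNA so lower well fluorescence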
rCAG binder conf: r(CAG) RNA repeat binding, confirmation. AID 652065. inhibition, % at 3 µM. TO-PRO-1 dye displacement fluorescence. 4,300 compounds, 70% hits. shares compounds with rCAG binder;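 active = inhibition above a per-plate cutoff, the mean inhibition of sample wells plus 3 SD, cut at about 35% in these data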;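 note: loss of TO-PRO-1 fluorescence as compound displaces dye from 1x1 AA loop RNA; 0% = DMSO only wells and 100% = 100 µM mitoxantrone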
dCAG dye counter: DNA CAG dye complex inhibition counter-screen. inhibition, % at 3 µM. shares compounds with rCAG binder. AID 652068. 4,300 compounds, 94% hits. d(CAG) DNA oligo TO-PRO-1 dye displacement, fluorescence;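 active = inhibition above its plate's cutoff, the mean test-well inhibition plus 3 SD, cut at about 4.8% in these data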;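 note: 0% = DNA dye mix with DMSO and 100% = 100 µM mitoxantrone; hits displace the dye from DNA and so lower well fluorescence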
dCAG dye DR: DNA CAG dye complex inhibition, dose response counter-screen | shares compounds with rCAG binder | DNA CAG/GTC duplex TO-PRO-1 dye displacement fluorescence | IC50, µM | 250 compounds, 20% hits | AID 686960; in the data active = IC50 below about 10 µM
* marks the source's active call; other numbers are inactive results; i = inactive; nt = no result given.

SMILES	HGIII-sPLA2 inh	MsrA inh	PG9 Ab binder	MsrA act	rCAG binder	rCAG binder conf	dCAG dye counter	others
COc1ccc2c(c1)C(=O)N(CCc1ccc(S(=O)(=O)NC(=O)NC3CCCCC3)cc1)C(=O)C2(C)C	-21.8	-0.9	-0.4	-2.0	38.1*	52.8*	14.8*
O=C(Nc1ccccc1F)C1CCCN1S(=O)(=O)c1cccc2nsnc12 (stereo not given)	-1.1	-0.2	-1.9	-3.5	-0.1	nt	nt
CN1C2CCC1CC(NC(=O)c1ccc(Cl)cc1)C2 (stereo not given)	12.7	0.3	1.6	-8.2	-3.3	nt	nt
Cc1cc(NCCCN(C)C)n2c(nc3ccccc32)c1C#N	9.1	1.6	-0.4	-0.8	2.4	nt	nt
O=C(/C=C/c1ccco1)NC(=S)Nc1cccc(-c2nc3ccccc3o2)c1	-2.4	2.7	0.2	-5.4	35.0*	21.8	12.7*
Cc1ccc(-c2nc3ccccc3o2)cc1NC(=S)NC(=O)/C=C/c1ccco1	-6.3	0.5	-0.2	-10.4	25.2	nt	nt
CCCCCn1nnnc1C1(C)Cn2nccc2C(=O)N1Cc1ccco1 (stereo not given)	-1.2	nt	nt	nt	6.5	nt	nt
Cc1ccnc(NS(=O)(=O)c2ccc(NC(=O)c3cc(-c4ccc(Br)cc4)nc4ccccc34)cc2)n1	-11.3	-0.4	-1.2	-4.9	38.6*	72.2*	32.6*	dCAG dye DR=i
Cc1ccc(-c2nc(C3CCCN(S(=O)(=O)c4ccccc4)C3)no2)cc1 (stereo not given)	-3.2	nt	nt	nt	1.1	nt	nt
COc1cc(/C=C2\SC(=S)N(NS(=O)(=O)c3ccc(C)cc3)C2=O)ccc1O	-17.9	1.1	-10.1	-7.7	45.5*	30.3	9.9*
COC(=O)[C@]12C[C@H](CC(=O)NCCCN3CCCC3=O)C(=O)N(Cc3ccc(Cl)cc3Cl)C1=C[C@H](COCc1ccccc1)O[C@@H]2C	-14.9	nt	nt	nt	5.7	nt	nt
COc1ccc(-c2nnc(SCc3c(F)cccc3F)n2N)cc1	-1.7	nt	nt	nt	1.1	nt	nt
O=C(OC12CCCN(C1)/C(=C/c1cccc(Cl)c1)C2)c1cccc(F)c1 (stereo not given)	3.4	nt	nt	nt	-0.1	nt	nt
O=C1CC(c2ccccc2)CC(O)=C1C=Nc1ccc(Cl)cc1 (stereo not given)	-3.5	0.2	4.0	-4.3	2.3	nt	nt
C=CCOc1c(Br)cc(/C=N/Nc2ccc(C(=O)O)cc2)cc1OCC	-42.6	2.9	-2.2	-4.5	83.3*	65.8*	26.1*
Cc1ccc([C@@H]2CC=C(C(=O)O)[C@H](c3ccccc3)N2S(=O)(=O)c2ccccc2C)cc1	-24.7	0.3	-0.7	-0.7	55.0*	57.4*	20.1*
CC(/C=C1\SC(=S)N(c2ccc(C(=O)O)cc2)C1=O)=C\c1ccccc1	-1.4	1.7	0.3	-10.6	55.5*	84.0*	51.9*
Cc1ccccc1NC(=O)CN1C(=O)N/C(=C\c2ccccc2OCc2ccc(C(=O)O)cc2)C1=O	-6.0	3.8	-2.1	1.9	42.7*	29.1	7.8*
COc1cc(NS(=O)(=O)c2ccc(Nc3nc(-c4ccccc4)cs3)cc2)nc(OC)n1	-162.4	-0.5	0.2	-0.8	87.1*	83.4*	54.4*
O=C(NNC(=S)NC1CCCCC1)c1sc2ccccc2c1Cl	-21.9	0.5	-1.9	-4.7	83.3*	81.6*	53.9*
COc1cc2c[n+](C)c3c4ccccc4ccc3c2cc1OC	8.0	1.0	-0.4	-7.1	12.9	nt	nt
NC(Cc1ccc(Cl)cc1)c1csc(NC(=O)Nc2ccccc2)n1 (stereo not given)	10.7	-0.2	2.1	-2.2	37.8*	22.7	10.8*
O=c1c(O)cccc2cc(O)c(O)c(O)c12	-9.4	1.2	-14.3	-12.8	51.0*	78.4*	47.8*
CC(=O)Nc1cccc(-c2ccnc3c2CC(C(=O)NCc2ccc(N4CCN(C)CC4)cc2)O3)c1 (stereo not given)	0.9	0.2	-0.5	-1.3	-1.5	nt	nt
COc1cc(NS(=O)(=O)c2ccc(N/C=C(\C#N)c3nc4ccccc4o3)cc2)nc(OC)n1	-26.8	4.2	0.1	-3.9	68.5*	67.3*	31.1*
SMILES	HGIII-sPLA2 inh	MsrA inh	PG9 Ab binder	MsrA act	rCAG binder	rCAG binder conf	dCAG dye counter	others
CCCCCCCCN1C(=O)[C@@H](CC(=O)N2CCSCC2)C[C@@]2(C(=O)OC)C1=C[C@H](C(C)C)O[C@@H]2C1CC1	5.8	nt	nt	nt	10.8	nt	nt
Cc1cc(N)n(-c2ccc(Oc3ccccc3)c(S(=O)(=O)O)c2)n1	-22.2	1.9	4.3	-3.0	59.4*	42.2*	9.7*
CC(C)C(N)c1csc(NC(=O)Nc2cccc(C(F)(F)F)c2)n1 (stereo not given)	13.2	-1.8	0.0	-0.2	41.9*	44.8*	4.2	dCAG dye DR=>29.9
CC(=O)N1N=C(c2ccc3ccccc3c2)OC1(C)C	-6.1	0.4	-0.4	-3.1	-4.1	nt	nt
O=C(NS(=O)(=O)c1ccc2ccc(S(=O)(=O)NCCSc3ccccc3)cc2c1)c1cccc2ccccc12	-113.4	-0.2	1.5	-1.4	87.9*	87.9*	65.1*
CCOc1ccc(N(CC(=O)Nc2c(C)n(C)n(-c3ccccc3)c2=O)S(=O)(=O)c2cccc3cccnc23)cc1	13.4	nt	nt	nt	6.2	nt	nt
COC(=O)[C@]12C[C@H](CC(=O)NCc3ccc(OC)c(OC)c3)C(=O)N(Cc3cccc4ccccc34)C1=C[C@H](C(C)(C)C)O[C@@H]2C	-9.3	nt	nt	nt	3.6	nt	nt
CC(C)c1cc(C(=O)NCCc2cccs2)c(N)s1	6.6	0.0	-2.3	nt	14.1	nt	nt
O=C(NCCc1c[nH]c2ccccc12)OCc1cn(Cc2cccc(C(F)(F)F)c2)nn1	-88.4	nt	nt	nt	0.6	nt	nt
CCCCN1CCN(C2=Nc3ccccc3Sc3ccccc32)CC1	4.3	nt	nt	nt	-0.3	nt	nt
Cc1sc2nc(SCc3ccc(C(=O)O)cc3)n(Cc3ccco3)c(=O)c2c1C	-9.3	1.5	1.1	-7.2	54.6*	57.5*	20.0*
CCOC(=O)C1=C(C)NC(SCc2cc(=O)[nH][nH]2)=C(C#N)C1c1cccs1 (stereo not given)	-4.7	-0.2	-2.7	-3.6	58.7*	39.1*	17.2*
COc1ccc(CN(CC2CCC(C(=O)O)CC2)C(=S)Nc2ccc(C)c(Cl)c2)cc1 (stereo not given)	2.7	0.5	-0.5	-6.0	34.7*	32.5	5.8*
CC(C)(Sc1ccc(CCN(CCCCC2CCCCC2)C(=O)NC2CCCCC2)cc1)C(=O)O	-15.1	-0.8	-0.9	-0.3	48.7*	54.6*	16.9*	dCAG dye DR=>29.9
NS(=O)(=O)c1ccc(CCNC(=O)c2cc(-c3ccc(Br)cc3)nc3ccccc23)cc1	-5.6	0.1	6.3	-4.5	17.4	nt	nt
COc1cccc(Nc2nc(C(C)N)cs2)n1 (stereo not given)	12.6	0.1	-0.6	2.9	4.7	nt	nt
CCOc1ccc(Br)cc1S(=O)(=O)Nc1cccc(S(=O)(=O)N(C)C)c1	-15.4	0.2	-0.3	-4.6	13.1	nt	nt
Cc1ccc(S(=O)(=O)N2[C@@H](c3ccc(C(C)C)cc3)C(C(=O)O)=C[C@H]2C(C)(C)C)cc1	-22.7	1.1	1.4	-7.2	69.0*	58.9*	22.6*
Cc1cc(OCc2nn[nH]n2)c2c(C)c(CC(=O)O)c(=O)oc2c1	-4.9	0.9	2.4	-7.3	2.4	nt	nt
COc1ccccc1/C=C1\SC(=S)N(C(C(=O)O)c2ccccc2)C1=O (stereo not given)	-16.1	1.6	0.3	-5.8	67.4*	67.2*	27.4*

Source: PubChem (The Scripps Research Institute Molecular Screening Center)
